ELG1 genotoxic – inducers of genotoxicity in HEK293T ELG1-luciferase cells | HEK293T ELG1-luciferase reporter, luminescence, 16 h | Potency, µM (doses to about 46 µM), for inactives: at the highest dose activity change, positive = activation, hits mostly activators | 330,000 tested, 1.3% active | AID 504466; also: % of control where 0% means no effect; nearly all actives have a fitted effect of over 60% in size
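HEK293T cells expressing luciferase-tagged ELG1 were exposed to compound or DMSO vehicle for 16 hr at 37 °C and 5% CO2. Luciferase activity was then measured with ONE-Glo after 30 min at room temperature.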
SMN2 splice enh – SMN2 splice variant enhancement | HEK293 SMN2-luciferase splicing reporter, luminescence, 30-36 h | Potency, µM (titrated, usually from 46.1 µM), inactives show top-dose activity change, positive = activation, actives largely listed as activators | 210,000 tested, 2.8% active | AID 1458; also: % of control where 0% means no effect; nearly all actives have a fitted effect of over 55% in size
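qHTS luciferase splicing reporter: luminescence rises when SMN2 exon 7 is included in transfected HEK293 cells. Compound exposure lasted 30-36 h at 37C, with 4.5 mM final sodium butyrate as control, followed by a ONE-Glo read.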
Rab9 promoter act – activates the Rab9 promoter; AID 485297; Huh7 Rab9 promoter-luciferase reporter, luminescence, 24 h; 320,000 tested, 2.8% active; Potency, µM (doses to about 9.22 µM), for the others: at the top dose activation, negative = inhibition, hits mostly activators; also: % of control where 0% means no effect; nearly all actives have a fitted effect of over 60% in size
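Stable Rab9-luc Huh7, 1500 cells/well, 2 h settle; cmpd in DMSO, 24 h, 37 °C/5% CO2; luciferase reagent 10 min RT; luminescence.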
NPC1 promoter act – NPC1 promoter activation | Huh7 NPC1 promoter luciferase reporter, 24 h | Potency, µM (highest dose often 9.22 µM), inactives show at the highest dose activation, usual class: activators | 320,000 tested, 2.4% active; also: % of control where 0% means no effect; nearly all actives have a fitted effect of over 60% in size
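Compounds in DMSO were transferred onto Huh7 NPC1-luciferase reporter cells pre-incubated 2 h; after 24 h at 37 °C, Amplite reagent was dispensed and luminescence recorded 10 min later.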
FLuc counter – inhibits or activates purified firefly luciferase, miR-21 counter-screen | purified FLuc, Km substrates, luminescence inhibition | P08659 | 360,000 tested, 6.9% active | Potency, µM (highest dose often 57.5 µM), without a hit: at the top dose activity change, negative = inhibition, actives largely listed as inhibitors;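 also: plate controls were vehicle for no effect and reference inhibitor for full effect; nearly all actives have a fitted effect of over 55% in size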
Target sequence (P08659 whole entry, looked up): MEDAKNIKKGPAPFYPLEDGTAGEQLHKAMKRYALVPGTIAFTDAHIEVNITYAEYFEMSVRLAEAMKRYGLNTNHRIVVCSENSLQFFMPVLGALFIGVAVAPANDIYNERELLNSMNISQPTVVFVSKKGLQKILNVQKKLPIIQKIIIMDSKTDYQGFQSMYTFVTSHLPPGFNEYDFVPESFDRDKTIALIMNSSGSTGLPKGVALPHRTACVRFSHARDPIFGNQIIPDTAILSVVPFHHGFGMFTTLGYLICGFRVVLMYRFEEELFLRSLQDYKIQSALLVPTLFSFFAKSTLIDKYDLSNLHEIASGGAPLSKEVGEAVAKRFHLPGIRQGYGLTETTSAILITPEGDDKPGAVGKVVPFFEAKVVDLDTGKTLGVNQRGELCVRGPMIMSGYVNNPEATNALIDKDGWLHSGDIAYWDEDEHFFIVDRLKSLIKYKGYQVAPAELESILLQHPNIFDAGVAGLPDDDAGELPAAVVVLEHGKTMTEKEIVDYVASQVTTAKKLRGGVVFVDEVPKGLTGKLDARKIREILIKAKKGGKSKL
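Biochemical qHTS of compounds, final roughly 60 µM downward over six points, against 10 nM purified firefly luciferase using Km concentrations of substrates (10 uM D-luciferin, 10 uM ATP) in Tris acetate pH 7.5 buffer; luminescence output.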
ELG1 repair inh – blocks ELG1-dependent DNA repair in HEK293T cells; HEK293T ELG1-luciferase reporter, luminescence, 16 h; DNA damage induced by 5-fluorouridine; Potency, µM (doses to about 46.1 µM), for inactives: at the highest dose activity change, negative = inhibition, usual class: inhibitors; 330,000 tested, 2.3% active; also: % is scaled to controls: 0 for no effect and ±100 for the full control effect; nearly all actives have a fitted effect of over 55% in size
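Quantitative HTS, concentration-response format. 2,000 cells/well co-treated with 5-fluorouridine and compound, 16 hr in 5% CO2 at 37 °C; ONE-Glo luminescence read after 30 min.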
The depositor's hits bear a star; ? = inconclusive; . = not tested or not shown; [ ] = dose if it differs, or a comment. Compounds with a hit are over-represented: about 9.2% of the library has one in this group of screens. Calls follow the shape of the dose curve; as a rule, active = well fitted curve in the direction sought with a large enough effect; inconclusive = small, poorly fitted or top-dose-only effect, or another doubt; inactive = no such curve, though single readings can be large; an effect the other way counts as inactive or inconclusive. Potency is read from the fitted curve at half-maximal effect.

SMILES	ELG1 genotoxic	SMN2 splice enh	Rab9 promoter act	NPC1 promoter act	FLuc counter	ELG1 repair inh
CCOc1ccc(/C=N/NC(=O)Cc2cccs2)cc1	?	.	?	?	17µM*	?
O=C(Nc1cccn(Cc2c(Cl)cccc2Cl)c1=O)c1c(Cl)cccc1Cl	-6%	-33%	1%	-2%	6%	-19%
CCc1nnc(NS(=O)(=O)c2ccc(NC(=S)NC(=O)/C=C/c3ccc(F)cc3)cc2)s1	0%	-10%	1%	-3%	-1%	10%
O=[N+]([O-])c1ccc2nc(-c3ccccc3)[nH]c2c1	?	7.1µM*	2.5µM*	2.8µM*	5.4µM*	?
COc1ccccc1-c1ccc(SCC(=O)NC2CCCCC2)nn1	-5%	.	1%	0%	-10%	?
COc1nc(Nc2cccc([N+](=O)[O-])c2)nc(OC)n1	3%	-6%	-3%	0%	-1%	?
Cc1c(C)c2ccc(O[C@@H]3O[C@H](CO)[C@H](O)[C@H](O)[C@H]3O)cc2oc1=O	7%	.	6%	0%	6%	17%
O=C(Nc1nnc(-c2ccco2)o1)c1ccc2ccccc2c1	?	-1%	-4%	2%	?	?
O=c1c(-c2ccc(O)cc2)coc2cc(OC3OC(CO)C(O)C(O)C3O)cc(O)c12 (configuration not stated)	15µM*	?	?	?	24µM*	?
COc1ccc(/C=N/Nc2nc(N)cc(Cl)n2)cc1OC	2%	14%	24%	16%	17µM*	14%
Cc1cc(F)ccc1NC(=O)CCS(=O)(=O)c1ccc2c(c1)NC(=O)CO2	.	.	.	.	-16%	.
CC(OC(=O)COc1cccc2c1OC(C)(C)C2)C(=O)Nc1ccc(S(N)(=O)=O)cc1 (configuration not stated)	4%	.	-6%	-4%	3%	14%
O=C(CCCc1ccccc1)N1CCc2ccccc21	2.1µM*	11µM*	0.45µM*	1.1µM*	2.1µM*	?
COc1ccc(-c2nc(SCC(=O)NC3CCCC3)c(-c3ccc(F)cc3)[nH]2)cc1OC	.	3%	.	.	?	.
COc1ccc(NC(=O)c2ccc(COc3ccc(C)cc3)o2)cc1	5%	.	29%	26%	11µM*	-1%
c1ccc2c(c1)CC/C2=N/Nc1nc2ccccc2[nH]1	?	11µM*	2.5µM*	?	6.7µM*	?
C=C(C)CSc1nncn1/N=C/c1ccc(OC)cc1	?	?	4µM*	?	12µM*	?
Cc1nc2ccccc2c(=O)n1CCCO	-1%	6%	1%	-2%	3%	-1%
CCC(C)c1ccc(NC(=O)c2[nH]c(C)c(C(C)=O)c2C)cc1 (configuration not stated)	7%	.	15%	25%	19µM*	?
CCOC(=O)N/N=C(C)/C=C/c1ccccc1	17%	18%	?	19%	?	?
Cc1noc(/C=C/N(C)C)c1S(=O)(=O)N(C)Cc1ccc(F)cc1	-5%	.	-3%	-4%	1%	7%
COc1ccc(N2Nc3n[nH]c(N)c3N2)cc1	8%	?	?	20%	27µM*	?
C=CCC[C@H](Cc1ccc(F)cc1)C(=O)OC[C@@H](Cc1c[nH]c2ccccc12)NC(=O)[C@H](CC=C)CC(=O)N(CCO)Cc1ccccc1	-13%	.	.	.	.	16µM*
O=C(N[C@H]1C/C=C\C[C@@H](CC(=O)N(CCO)Cc2ccccc2)C(=O)N[C@H](Cc2c[nH]c3ccccc23)COC1=O)OCC1c2ccccc2-c2ccccc21	-5%	.	.	.	.	21µM*
CCOC(=O)C(C)n1cnc2c(nnn2Cc2ccc(C)cc2)c1=O (configuration not stated)	2%	-8%	0%	-1%	-2%	3%
SMILES	ELG1 genotoxic	SMN2 splice enh	Rab9 promoter act	NPC1 promoter act	FLuc counter	ELG1 repair inh
Cc1c(C(=O)N2CCN(S(=O)(=O)c3cccs3)CC2)oc2ccc(F)cc12	-4%	.	.	.	.	5.2µM*
COc1ccc(C(=S)N2CCCC2)cc1C	3%	.	-7%	4%	-10%	17%
Cc1ccc(C(=O)Nc2ccccc2NC(=O)c2ccc(C)o2)o1	0%	-19%	-6%	2%	4%	-14%
Cc1ccc(Nc2n[nH]c(C)c2[N+](=O)[O-])cc1	19%	18µM*	3.5µM*	2.8µM*	19µM*	?
O=S(=O)(c1ccc(N2CCN(S(=O)(=O)c3ccc4c(c3)OCCO4)CC2)nc1)N1CCCC1	-6%	.	1%	-6%	9%	8.2µM*
S=c1[nH]c2ccc3ccccc3c2[nH]1	14%	10%	?	11%	-29%	?
Cc1c(C(=O)Nc2ccc3c(c2)OCCO3)oc2ccc(Br)cc12	?	.	?	19%	5.4µM*	?
COc1ccc(OC)c2c(N3CC(C)OC(C)C3)cc(C(F)(F)F)nc12 (configuration not stated)	?	.	3.2µM*	2.8µM*	7.6µM*	?
CCN(C(=O)COc1cc(OC)ccc1C(C)=O)C1CCS(=O)(=O)C1 (configuration not stated)	0%	.	-1%	-2%	2%	-3%
NS(=O)(=O)c1cccc(NC(=O)c2ccc3nc[nH]c3c2)c1	-1%	.	-6%	-5%	19µM*	-5%
CCOC(=O)c1c(C)[nH]c(N=Nc2cccc(C)c2)c1C	2.5µM*	7.9µM*	2.8µM*	1.8µM*	7.6µM*	?
O=C(CN1CCN(C(=O)c2ccco2)CC1)Nc1cccc([N+](=O)[O-])c1	0%	-7%	-2%	-2%	2%	1%
O=C(c1ccc(F)cc1)c1cc2ccccc2o1	?	.	22%	?	11µM*	?
CC(=O)Nc1ccc2nc(-c3cccn3C)[nH]c2c1	?	.	?	27%	?	?
O=C1c2ccccc2-c2n[nH]c3cccc1c23	.	10%	6%[46.1 µM]	?	.	.
CC(C)(C)c1ccc(OC(=O)c2ccccc2)cc1	9%	.	-3%	-13%	2.4µM*	?
Cc1nc2ccccc2n1CC(=O)NC(C)C1CC2CCC1C2 (configuration not stated)	-6%	-48%	-26%	-27%	1%	5.2µM*
CSc1nnc(-c2ccccc2N=Cc2c(C)[nH]n(-c3ccc4ccccc4c3)c2=O)c(=O)[nH]1	19%	?	7%	18%	9.5µM*	?
CC(CCc1ccccc1)NC(=O)CN1CCSc2ccccc21 (configuration not stated)	-7%	.	17%	3%	-13%	15%

Assay outcomes (PubChem)
